Source: PubChem (National Center for Advancing Translational Sciences (NCATS))
Pin1 inh: inhibitors of human Pin1; Potency, µM (series often up to 115 µM), inactives show top-dose activity, negative = inhibition, most hits filed as inhibitors; Pin1 FP peptide displacement, HiFluor488, 10 min; Q13526; 390,000 compounds, 0.009% hits; active = well fitted inhibition curve with a large enough effect in the polarisation, with a control signal flat, not every such curve was filed as active; inconclusive = small, poorly fitted or top-dose-only effect, or effect the other way, or a change in a side signal; inactive = no such curve, though single readings can be large or run the other way; the % refers to the polarisation; note: % is set by controls: 0 for no effect and ±100 for the full control effect
Target sequence (Q13526 whole entry, looked up): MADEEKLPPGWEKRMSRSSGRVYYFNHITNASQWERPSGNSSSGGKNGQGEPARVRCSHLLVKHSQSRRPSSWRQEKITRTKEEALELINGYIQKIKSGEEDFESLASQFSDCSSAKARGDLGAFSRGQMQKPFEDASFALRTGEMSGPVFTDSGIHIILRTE
HEK293 tox: cytotoxicity in counter-screen for GLP-1R inverse agonists; HEK293 cAMP-luciferase reporter cells, luminescence, 24 h; Potency, µM (titrated, usually from 38.3 µM), inactives show top-dose activity change, negative = inhibition, usual class: inhibitors; 410,000 compounds, 0.13% hits;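 note: loss of luciferase light is scored as toxicity; % is set by controls: 0 for no effect and ±100 for the full control effect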
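Step one: seed cells (200 cells/uL, DMEM with 10% Nu serum, 1% pen-strep). Step two: 12-hour incubation at 37 deg C. Step three: pin 23 nL compound, incubate 24 hr. Step four: add luciferase reagent, read luminescence 12 min later.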
Tb PGK inh: blocks T. brucei phosphoglycerate kinase. Potency, µM (top dose mostly 57.5 µM), without a hit: at the highest dose activity change, negative = inhibition, usual class: inhibitors. AID 602233. 380,000 compounds, 0.043% hits. PGK/GAPDH coupled, Kinase-Glo luminescence, 60 min; note: % is set by controls: 0 for no effect and ±100 for the full control effect; nearly all actives have a fitted effect of over 60% in size
Target sequence (P07378 whole entry, looked up): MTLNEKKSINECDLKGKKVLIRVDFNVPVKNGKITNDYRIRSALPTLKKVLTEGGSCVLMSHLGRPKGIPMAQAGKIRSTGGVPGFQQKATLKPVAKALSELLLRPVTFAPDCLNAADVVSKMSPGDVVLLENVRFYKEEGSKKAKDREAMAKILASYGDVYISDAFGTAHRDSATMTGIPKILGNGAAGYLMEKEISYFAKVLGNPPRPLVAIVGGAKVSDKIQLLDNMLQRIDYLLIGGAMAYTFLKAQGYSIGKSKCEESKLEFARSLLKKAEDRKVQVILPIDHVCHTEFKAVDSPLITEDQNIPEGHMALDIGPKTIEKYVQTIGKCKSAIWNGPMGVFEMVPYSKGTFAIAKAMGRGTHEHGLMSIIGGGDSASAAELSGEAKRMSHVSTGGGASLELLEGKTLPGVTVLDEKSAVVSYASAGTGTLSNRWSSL
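Recombinant glycosomal PGK reaction used 1,3-bisphosphoglycerate generated in-well by GAPDH (100nM final) in 100mM TEA pH 7.6, 5mM MgCl2, 0.01% Tween-20. After 60 minutes at room temperature, ATP was read by Kinase-Glo Plus luminescence end-point.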
Tb PFK inh: blocks T. brucei phosphofructokinase; O15648; Potency, µM (top dose mostly 57.5 µM), for the others: at the top dose activity, negative = inhibition, most hits filed as inhibitors; 330,000 compounds, 0.17% hits; T. brucei PFK, ADP-Glo luminescence; AID 485367;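 note: 0% = uninhibited 1x PFK enzyme wells and -100% = no-enzyme wells; nearly all actives have a fitted effect of over 60% in size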
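1.25 nM PFK with 0.5 mM F6P and 0.1 mM ATP in 0.1 M TEA pH 8.0, 5 mM MgCl2, incubated 45 min at room temperature; ADP measured by ADP-Glo luminescence; compounds titrated up to 57 uM.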
GLP1R inv ag: GLP-1 receptor (human) inverse agonism. P43220. HEK293 GLP-1R CRE-luciferase, luminescence, 24 h; GLP-1R form is constitutively active. Potency, µM (top dose mostly 38.3 µM), inactives show at the highest dose activity change, negative = inhibition, usual class: inhibitors. 410,000 compounds, 1.6% hits; note: % is set by controls: 0 for no effect and ±100 for the full control effect; nearly all actives have a fitted effect of over 55% in size
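Assay principle: reduced luminescence from a cAMP-responsive reporter in HEK293 cells co-expressing a constitutively active GLP-1R. Conditions: 24 hr compound incubation, 37 deg C, 5% CO2.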
GLP1R ag: agonists of human GLP-1 receptor | P43220 | HEK293 GLP-1R CRE-luciferase, luminescence, 4-6 h; cells express a hypersensitive GLP-1R form | Potency, µM (highest dose often 45.6 µM), without a hit: top-dose activation, most hits filed as activators | 380,000 compounds, 0.007% hits | AID 624172; note: % of control where 0% means no effect
The depositor's hits bear a star; i = inactive; ? = inconclusive; · = no result given; [ ] = another dose, or the depositor's remark. The list is not random: actives were taken first. Their share in the collection is about 1.8%. Unless noted, calls come from the whole dose curve; as a rule, active = well fitted curve in the direction sought with a large enough effect; inconclusive = small, poorly fitted or top-dose-only effect, or another doubt; inactive = no such curve, though single readings can be large; an effect the other way counts as inactive or inconclusive. Potency is the fitted concentration of half-maximal effect.

SMILES	Pin1 inh	HEK293 tox	Tb PGK inh	Tb PFK inh	GLP1R inv ag	GLP1R ag
C[C@]12CC[C@@H](O)CC1=CCC1C2CC[C@@]2(C)C1CC[C@@H]2N (stereo partly drawn)	-4.3%	-13.6%	-6.3%	0.0%	11.2µM*	7.5%
Nc1cccc2c1C(=O)N(C(=O)/C=C/c1ccc(F)cc1)C2=O	?	231.5%	-1.1%	-1.0%	?	-20.6%
Cc1nc(C(F)(F)F)c(C(=O)N/N=C(\N)c2ccccn2)s1	-9.9%	?	-7.4%	2.9%	?	5.9%
CCC1OC(=O)CC(O)C(C)[C@@H](O[C@@H]2OC(C)[C@H](O[C@@H]3C[C@@](C)(O)C(O)C(C)O3)C(N(C)C)C2O)[C@H](CC=O)CC(C)C(=O)/C=C/C(C)=C/[C@@H]1COC1OC(C)C(O)C(OC)[C@@H]1OC (stereo partly drawn)	·	·	·	·	·	-1.6%
CC(C)=CCc1c(O)cc2c(c1O)C(=O)CC(c1ccc(O)cc1)O2 (stereo not drawn)	-8.9%	-7.3%	-4.7%	-3.5%	12.6µM*	7.4%
CNCCC(Oc1ccc(C(F)(F)F)cc1)c1ccccc1 (stereo not drawn)	?	-10.7%	7.8%	-6.5%	?	30.5%
C[C@H]1[C@@H]2Cc3ccc(O)cc3[C@]1(C)CCN2C	·	·	·	·	·	-0.2%[231 µM]
Cc1oc(-c2cccc(Cl)c2)nc1CN1CCC(C(=O)NCCCN2CCN(c3cccc(Cl)c3)CC2)CC1	-0.9%	-2.5%	-7.7%	·	?	·
CCOC(=O)C(O)(c1ccc(NC(=O)c2ccc(Cl)c(Cl)c2)cc1)C(F)(F)F (stereo not drawn)	?	-19.1%	1.3%	-7.2%	5.01µM*	1.2%
CCOC(=O)c1c(-c2ccc(OC)cc2)oc2ccc(OC(=O)N(C)C)cc12	-0.3%	-7.9%	-0.7%	-0.8%	5.62µM*	6.4%
COc1ccc2[nH]c(C)c(CCNCc3cn(C)c4ccccc34)c2c1	8.1%	?	i	0.0%	2.82µM*	-4.4%
NS(=O)(=O)c1ccc(N=Cc2c(O)n(C3CCCCC3)c(=O)n(C3CCCCC3)c2=O)cc1	24.5%	-22.1%	-2.6%[11.5 µM]	-0.7%	?	-2.5%
Cc1ccccc1C(=O)Oc1cccc(Nc2ncnc3ccccc23)c1	17.2%	-25.1%	-2.7%	·	11.2µM*	-15.8%
FC(F)Oc1ccc(NC(=S)NNc2ccnc3cc(Cl)ccc23)cc1	?	?	2.0%	0.2%	?	1.6%
CCOc1cc(CNCCc2c[nH]c3ccccc23)cc(Cl)c1OC	0.0%	?	-4.4%	-0.2%	11.2µM*	2.3%
Cc1c(Cl)cccc1NC(=O)CN1C(=O)C(C)N=C(c2ccccc2)c2ccccc21 (stereo not drawn)	-0.6%	1.4%	-3.6%	·	?	·
CN(C)CC(C(=O)Cc1ccccc1)c1ccccc1 (stereo not drawn)	-7.4%	?	i	·	5.01µM*	-8.2%
Nc1nc(CCl)nc(N(c2ccccc2)c2ccccc2)n1	?	?	i	1.2%	?	?
O=C(c1c[nH]c2ccc(S(=O)(=O)N3CCOCC3)cc2c1=O)N1CCC2(CC1)OCCO2	-2.6%	7.8%	i	6.9%	33.5%	-2.2%
CC(C)n1c(/C=C/[C@H](O)C[C@H](O)CC(=O)O)c(-c2ccc(F)cc2)c2ccccc21	0.0%	-22.5%	-4.0%	?	3.16µM*	-2.6%
O=C(COC(=O)Cc1ccccc1)Nc1cc(S(=O)(=O)N2CCOCC2)ccc1N1CCCC1	1.2%	-1.0%	-3.2%	4.4%	26.5%	-3.4%
O=C(c1ccc2nsnc2c1)N1CCN(c2ccc([N+](=O)[O-])cc2)CC1	?	?	-2.0%	-15.4%	-24.9%	-2.1%
COc1ccc(C(CNC(=O)Cc2ccc(Cl)c(Cl)c2)N2CCCCC2)cc1 (stereo not drawn)	-5.8%	?	-3.4%	-7.1%	?	10.4%
c1cc2c(cc1C1CCCCC1)c1c3n2CCCNC3CCC1 (stereo not drawn)	-17.2%	?	-3.2%	-1.1%	3.98µM*	-21.7%
O=C(CN1c2ccccc2Sc2ccccc21)NNC(=O)Nc1ccc(Cl)cc1	7.4%	?	1.5%	-7.6%	1.41µM*	-38.9%
SMILES	Pin1 inh	HEK293 tox	Tb PGK inh	Tb PFK inh	GLP1R inv ag	GLP1R ag
Cc1ccc(C(=O)/C=C/c2ccccc2[N+](=O)[O-])cc1	?	?	0.2%	2.8%	?	-5.4%
CC(C)CC(=O)NC(NC(=S)Nc1sc2c(c1C#N)CCCC2)C(Cl)(Cl)Cl (stereo not drawn)	14.6%	?	i	-14.4%	?	-6.7%
O=C(OCc1ccc([N+](=O)[O-])cc1)c1cc([N+](=O)[O-])ccc1N1CCOCC1	1.7%	?	i	17.6%	?	7.1%
CC(C)(C)c1ccc(C(=O)C2CCCN(C3CCC3)C2)cc1 (stereo not drawn)	-0.4%	-8.8%	i	1.5%	10µM*	25.8%
CC(C)(C#CCN1CCCCC1)OCCOC(c1ccccc1)c1ccccc1	-12.7%	?	5.0%	1.2%	5.62µM*	2.6%
COc1ccc(CCNC(=O)N2c3ccccc3Sc3ccccc32)cc1	5.1%	-18.0%	-2.8%	·	7.94µM*	7.1%
COc1ccc(C(C)NCCC(c2ccc(OC(C)C)cc2)c2ccccc2OC)cc1 (stereo not drawn)	-0.2%	?	i	-2.5%	?	-9.9%
CCOC(=O)C(O)(c1ccc(N(C)C(=O)c2ccc(Cl)c(Cl)c2)cc1)C(F)(F)F (stereo not drawn)	21.6%	-18.9%	0.8%	-1.2%	?	16.1%
O=C(Nc1ncccc1O)c1ccc(S(=O)(=O)NCc2ccco2)cc1	·	21.7%	-0.3%	·	45.6%	9.4%
CC(C)(C)OC(=O)N(CCc1ccccc1)Cc1ccc(OCc2cccc(NC(=O)c3ccccc3)c2)cc1	?	3.1%	0.8%	·	7.94µM*	6.0%
CC[C@@H](C(=O)[C@@H](C)[C@@H](O)[C@H](C)CCc1ccc(C)c(O)c1C(=O)O)[C@H]1O[C@](CC)([C@H]2CC[C@](O)(CC)[C@H](C)O2)C[C@@H]1C	-18.0%	10µM*	-7.1%	8.2%	10µM*	-11.2%
Cc1nc2ccc(Nc3nc4cc(S(=O)(=O)N5CCOCC5)ccc4o3)cc2s1	38.6%	-0.1%	-2.7%	-3.2%	34.6%	12.4%
Nc1nc(SCCC(F)=C(F)F)n[nH]1	-0.5%	-4.5%	0.8%	3.2%	6.8%	3.1%
COc1cccc(NC(=O)C2CCN(c3nnc(C)c4c(C)n(-c5ccccc5)nc34)CC2)c1	?	-11.4%	-7.7%	·	2.5%	·
CCN(CC)c1ccc(/C=N/NC(=O)CNC(=O)C2COc3ccccc3O2)c(O)c1 (stereo not drawn)	46.3%	?	i	3.4%	?	-7.8%
CC(C)C(=O)N1CCC(CN=Cc2c(O)n(C3CCCCC3)c(=O)n(C3CCCCC3)c2=O)CC1	?	-2.1%	0.9%	0.4%	2.82µM*	-0.9%
